# Data as given in PubChem BioAssay (NCATS).
# Results filed as inconclusive are left out. Values without a mark were called inactive. The source made the active and inactive calls. The call rests on the fitted dose curve; in most records, active means well fitted cell-killing curve with a large enough effect; inconclusive means small, poorly fitted or top-dose-only effect, or effect the other way; inactive means flat fitted curve, though single readings scatter.
# Tested on: OV90
# Assay: Primary qHTS to identify gynecologic anti-cancer compounds using libraries of approved drugs and bioactive compounds (AID 1345084); further: nearly all actives have a fitted effect of over 55% in size
# Conditions: Gynecologic cancer cell panel viability, ATPlite luminescence, 48 h; series mostly up to 57.5 µM; activity change, negative = cytotoxicity: at the top concentration
# In short: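 Luminescence from the ATPlite ATP-monitoring reagent indicates viable cell number; lower signal means cytotoxicity. Cells received compound 16 h after seeding and were exposed for 48 h across five concentrations.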
# On the % scale 0 is the no-effect control and ±100 the full control effect; potency means the concentration at half of the fitted maximal effect.
SMILES,"activity change, negative = cytotoxicity",Potency
O=C(/C=C/c1ccc(O)c(O)c1)O[C@H]1[C@H](OC2CCCCC2O)O[C@H](CO)[C@@H](O)[C@@H]1O (stereo partly drawn),-10.7% [at 25.3 µM],–
Fc1ccccc1-c1nc2ccn(Cc3ccc(-c4ccc(C(F)(F)F)cc4C(F)(F)F)nn3)cc-2n1,8.26%,–
C=C1C2(C)CC3C4(C)OC(C5OC56C4=CC(=O)OC6(C)C)C3(C)C13C(=O)OC(C)C3(O)C2=O (stereo not drawn),9.44% [at 25.3 µM],–
COc1cc(/C=C/CO[C@@H]2O[C@H](CO)[C@@H](O)[C@H](O)[C@H]2O)cc(OC)c1O[C@@H]1O[C@H](CO)[C@@H](O)[C@H](O)[C@H]1O,12.9% [at 25.3 µM],–
Cc1onc(-c2ccccc2Cl)c1C(=O)N(C)c1ccc(Cl)cc1,-5.16%,–
C/C=C(\C)C(=O)OC1C(C)C2(O)C3C=C(C)C(=O)C3CC(CO)=CC2C2C(C)(C)C12OC(C)=O (stereo not drawn),-2.18% [at 25.3 µM],–
CC1=C2CC(C)(C)CC2C(O)C2=C(C1)C(=O)OC2O (stereo not drawn),6.15%,–
CC(C)C1(O)NC(=O)C(CC2(O)c3ccccc3N3C(=O)C(C)(C)NC32)n2c1nc1ccccc1c2=O (stereo not drawn),-8.15% [at 25.3 µM],–
COc1ccc(-c2ccn(CC[C@](C)(C(=O)NO)S(C)(=O)=O)c(=O)c2)c(F)c1,–,15.8 µM (active)
O=C(NC/C=C/CN1CCN(c2cccc(Cl)c2Cl)CC1)c1ccc(-c2ccccn2)cc1,2.08%,–
CC(=O)OC1CC2(C)C(CCC(C)C23Cc2c(O)cc4c(c2O3)CNC4=O)C(C)(C)C1O (stereo not drawn),-1.6% [at 25.3 µM],–
O=C(O)CCc1cc2ccoc2cc1O[C@@H]1O[C@H](CO)[C@@H](O)[C@H](O)[C@H]1O,2.34% [at 38.5 µM],–
CC(=O)O[C@@H](C[C@@H]1C=C(C)C(=O)O1)[C@H](C)[C@H]1CCC2[C@@]3(C)CC[C@H](O[C@@H]4O[C@H](CO)[C@@H](O)[C@H](O)[C@H]4O[C@@H]4O[C@@H](C)[C@H](O)[C@@H](O)[C@H]4O)C(C)(C)C3CC[C@@]2(C)[C@@]12COC(=O)C2 (stereo partly drawn),15.4% [at 11.6 µM],–
